Experimental data from PubChem BioAssay AID1159580 (chemical genetic matrix, 2015).
Several values for one entry are separate records, joined by “and”; a condition that tells them apart may be missing. Identical values can stand only once. Among all 5,500 compounds or so, about 2,000 (36%) were called active. Another 18% or so got no clear call; they are omitted. The list shows a part of the results. Unmarked numbers belong to inactive results. Rule as the data show it: active = normalized growth mostly below about 0.91 (no sharp cut-off); inconclusive = no clear call, values can overlap the other calls; inactive = mostly above about 0.92.

Test: chemical genetic growth profiling, strain panel (AID 1159580);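 also: tested at 20 µM; growth read once vehicle control cultures reached saturation at 30 °C; 1 = growth at the plate median or of vehicle wells; lower values mean less growth of the strain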
Conditions: S. cerevisiae deletion strains, growth OD

## CN(C)CCC=C1c2ccccc2CCc2ccccc21
Locus YAL013W, strain DEP1, active compounds read low
  normalized growth: 0.992
Locus YAL021C, strain ccr4, active compounds read low
  normalized growth: 0.896 (active)
Locus YAL026C, strain drs2, active compounds read low
  normalized growth: 0.894 (active)
Locus YAL030W, strain snc1, active compounds read low
  normalized growth: 0.995
Locus YAL040C, strain CLN3, active compounds read low
  normalized growth: 1
Locus YBL061C, strain skt5, active compounds read low
  normalized growth: 0.991
Locus YBR009C, strain hhf1, active compounds read low
  normalized growth: 0.913
Locus YBR021W, strain FUR4, active compounds read low
  normalized growth: 1
Locus YBR023C, strain chs3, active compounds read low
  normalized growth: 0.975
Locus YBR171W, strain sec66, active compounds read low
  normalized growth: 0.969
Locus YBR229C, strain ROT2, active compounds read low
  normalized growth: 1
Locus YBR231C, strain swc5, active compounds read low
  normalized growth: 1
Locus YBR279W, strain paf1, active compounds read low
  normalized growth: 0.958
Locus YCL011C, strain gbp2, active compounds read low
  normalized growth: 0.946
Locus YCL016C, strain dcc1, active compounds read low
  normalized growth: 0.958
Locus YCL029C, strain bik1, active compounds read low
  normalized growth: 1
Locus YCL061C, strain MRC1, active compounds read low
  normalized growth: 0.993
Locus YCL069W, strain vba3, active compounds read low
  normalized growth: 0.987
Locus YCR088W, strain abp1, active compounds read low
  normalized growth: 0.953
Locus YDL005C, strain med2, active compounds read low
  normalized growth: 0.993
Locus YDL035C, strain GPR1, active compounds read low
  normalized growth: 1.02
Locus YDL040C, strain nat1, active compounds read low
  normalized growth: 0.989
Locus YDL074C, strain BRE1, active compounds read low
  normalized growth: 0.999
Locus YDL101C, strain DUN1, active compounds read low
  normalized growth: 1.01
Locus YDL134C, strain PPH21, active compounds read low
  normalized growth: 0.998
Locus YDL185W, strain tfp1, active compounds read low
  normalized growth: 1
Locus YDL192W, strain arf1, active compounds read low
  normalized growth: 0.996
Locus YDR001C, strain nth1, active compounds read low
  normalized growth: 0.963
Locus YDR069C, strain doa4, active compounds read low
  normalized growth: 0.955
Locus YDR101C, strain arx1, active compounds read low
  normalized growth: 0.995
Locus YDR137W, strain rgp1, active compounds read low
  normalized growth: 1.19 [resistant] (active)
Locus YDR159W, strain sac3, active compounds read low
  normalized growth: 0.962
Locus YDR162C, strain NBP2, active compounds read low
  normalized growth: 1.02
Locus YDR195W, strain ref2
  normalized growth: 1.07
Locus YDR297W, strain sur2, active compounds read low
  normalized growth: 0.975
Locus YDR318W, strain mcm21, active compounds read low
  normalized growth: 1
Locus YDR334W, strain swr1, active compounds read low
  normalized growth: 0.98
Locus YDR335W, strain msn5, active compounds read low
  normalized growth: 0.973
Locus YDR363W, strain ESC2, active compounds read low
  normalized growth: 1
Locus YDR388W, active compounds read low
  normalized growth: 1
Locus YDR392W, strain spt3, active compounds read low
  normalized growth: 0.922
Locus YDR502C, strain sam2, active compounds read low
  normalized growth: 0.992
Locus YEL003W, strain gim4, active compounds read low
  normalized growth: 0.978
Locus YEL037C, strain rad23, active compounds read low
  normalized growth: 0.984
Locus YEL061C, strain CIN8 (second series), active compounds read low
  normalized growth: 0.988
Locus YEL061C, strain CIN8, active compounds read low
  normalized growth: 1.01
Locus YER002W, strain NOP16, active compounds read low
  normalized growth: 1.01
Locus YER015W, strain faa2, active compounds read low
  normalized growth: 0.913 (active)
Locus YER016W, strain bim1, active compounds read low
  normalized growth: 0.951
Locus YER110C, active compounds read low
  normalized growth: 1
Locus YER111C, strain swi4, active compounds read low
  normalized growth: 0.97
Locus YER155C, strain BEM2 (second series), active compounds read low
  normalized growth: 1
Locus YER155C, strain BEM2, active compounds read low
  normalized growth: 1
Locus YER167W, strain BCK2, active compounds read low
  normalized growth: 1.01
Locus YFR010W, strain ubp6, active compounds read low
  normalized growth: 0.94
Locus YGL078C, strain dbp3, active compounds read low
  normalized growth: 0.986
Locus YGL086W, strain mad1, active compounds read low
  normalized growth: 1
Locus YGL167C, strain pmr1, active compounds read low
  normalized growth: 0.995
Locus YGL173C, strain kem1, active compounds read low
  normalized growth: 0.966
Locus YGL227W, strain vid30, active compounds read low
  normalized growth: 0.994
Locus YGL240W, strain doc1, active compounds read low
  normalized growth: 0.999
Locus YGL248W, strain PDE1, active compounds read low
  normalized growth: 1.01
Locus YGL253W, strain hxk2, active compounds read low
  normalized growth: 0.953
Locus YGR078C, strain PAC10, active compounds read low
  normalized growth: 1
Locus YGR135W, strain pre9, active compounds read low
  normalized growth: 0.994
Locus YGR229C, strain SMI1, active compounds read low
  normalized growth: 0.975
Locus YGR252W, strain gcn5, active compounds read low
  normalized growth: 0.944
Locus YHR013C, strain ard1, active compounds read low
  normalized growth: 0.875
Locus YHR027C, strain rpn1, active compounds read low
  normalized growth: 0.864 (active)
Locus YHR030C, strain SLT2, active compounds read low
  normalized growth: 1.01 and 1.08
Locus YHR079C, strain IRE1 (second series), active compounds read low
  normalized growth: 0.994
Locus YHR079C, strain IRE1, active compounds read low
  normalized growth: 1.05
Locus YHR094C, strain hxt1, active compounds read low
  normalized growth: 0.992
Locus YHR129C, strain ARP1, active compounds read low
  normalized growth: 1.01
Locus YHR142W, strain chs7, active compounds read low
  normalized growth: 0.919
Locus YHR200W, strain rpn10, active compounds read low
  normalized growth: 0.995
Locus YIL066C, strain RNR3, active compounds read low
  normalized growth: 1.02
Locus YIL073C, strain SPO22, active compounds read low
  normalized growth: 1.05
Locus YIL125W, strain kgd1, active compounds read low
  normalized growth: 0.997
Locus YIR030C, strain dcg1, active compounds read low
  normalized growth: 0.992
Locus YJL092W, strain hpr5, active compounds read low
  normalized growth: 0.979
Locus YJL095W, strain BCK1 (second series), active compounds read low
  normalized growth: 0.978
Locus YJL095W, strain BCK1, active compounds read low
  normalized growth: 1.01 and 1.05
Locus YJL115W, strain asf1, active compounds read low
  normalized growth: 0.974
Locus YJL129C, strain trk1, active compounds read low
  normalized growth: 1.01
Locus YJL134W, strain LCB3, active compounds read low
  normalized growth: 1.01
Locus YJL154C, strain vps35, active compounds read low
  normalized growth: 0.975
Locus YJL164C, strain tpk1, active compounds read low
  normalized growth: 0.974
Locus YJL166W, strain qcr8, active compounds read low
  normalized growth: 0.988
Locus YJL168C, strain set2, active compounds read low
  normalized growth: 1.01
Locus YJL187C, strain SWE1 (second series), active compounds read low
  normalized growth: 1.01
Locus YJL187C, strain SWE1, active compounds read low
  normalized growth: 0.985
Locus YJR043C, strain POL32, active compounds read low
  normalized growth: 1.01
